# Assay results reported in PubChem BioAssay (Tox21).
# Values joined by “and” are separate entries in the source; they are usually repeats but may differ in a detail not shown here. Equal values may be shown once. Inconclusive results are not listed. Values without a mark were called inactive. Active and inactive are the calls of the source. The call rests on the fitted dose curve; in most records, active means well fitted cell-killing curve with a large enough effect in the repeat runs; inconclusive means weak or mixed curves, or effect the other way; inactive means no such curve, though single readings can be large or run the other way.
# Experiment: qHTS assay for identifying genotoxic compounds that show differential cytotoxicity against isogenic chicken DT40 cell lines with known DNA damage response pathways - Rev3 mutant cell line (AID 743014); further: nearly all actives have a fitted effect of over 55% in size
# Details: chicken DT40 Rev3-/- viability, CellTiter-Glo, 40 h; series mostly up to 68.4 µM; activity, negative = cytotoxicity: at the top concentration
# Excerpt: National Center for Advancing Translational Sciences [NCATS]
# NIH Chemical Genomics Center [NCGC]
# U.S. Environmental Protection Agency [EPA]
# National Institutes of Environmental Health Sciences [NIEHS]
# National Toxicology Program [NTP]
# U.S. Food and Drug Administration [FDA]
# DNA repair pathways play a critical role in cellular homeostasis by repairing DNA damage induced by endogenous processes and xenobiotics. Isogenic chicken DT40 cell lines deficient in different DNA repair pathways can be used to identify genotoxic compounds and aid in characterizing the nature of the DNA damage induced. Two DNA repair-deficient cell lines with disrupted genes, Rad54/Ku70 or Rev3, were used to screen the Tox21 10K compound library. Possible genotoxicity was based on the presence of a significant increase in cytotoxicity in one or more of the DNA repair-deficient cell lines compared to that observed in the parental DNA repair-proficient cell line. CellTiter Glo viability assay (Promega, Madison, WI) was used to measure cell viability in these cells after compound treatment. This assay includes the data from the Rev3 mutant cell line.
# Tox21 Assay Protocol Summary:
# 300 DT40 mutant cells in 5 uL/well were dispensed into white, solid-bottom 1536-well plates using a Multidrop Combi (ThermoFisher Scientific, Waltham, MA) dispenser. After the assay plates were incubated at 37 C/5% CO2 for approximately 0.5 hour, 23 nL of compounds dissolved in DMSO, positive controls or DMSO only was transferred into the assay plate by a pintool work station (Kalypsys, San Diego, CA). The assay plates were incubated at 37 C/5% CO2 for 40 hours. After 5 uL per well of CellTiter-Glo reagent was added into each well of the assay plates, the plates were incubated for 30 min at room temperature and the luminescence intensity of the plates was measured using a ViewLux (PerkinElmer, Shelton, CT) plate reader.
# On the % scale 0 is the no-effect control and ±100 the full control effect; potency means the concentration at half of the fitted maximal effect.
Compound,"activity, negative = cytotoxicity",Potency
C=CCOC(=O)COCCC(C)C,6.26%,–
CC(=O)Oc1cccc(O)c1,10.7%,–
CC(C)(C)NCC(O)COc1cccc2c1C[C@H](O)[C@H](O)C2 (stereo not given in full),-0.0761% [at 31.4 µM],–
COc1ccc(-c2cc(C(F)F)nn2-c2ccc(S(N)(=O)=O)cc2)cc1F,1.99%,–
O=C(O)c1cccc(C[C@@H]2COc3ccc(OCc4nc5cc(F)ccc5s4)cc3[C@@H]2O)c1,–,68.7 µM (active)
CC[C@H]1OC(=O)[C@H](C)[C@@H](O[C@H]2C[C@@](C)(OC)[C@@H](O)[C@H](C)O2)[C@H](C)[C@@H](O[C@@H]2O[C@H](C)C[C@H](N(C)C)[C@H]2O)[C@](C)(O)C[C@@H](C)CN(C)[C@H](C)[C@@H](O)[C@]1(C)O,–,2.11 µM (active) and 1.81 µM (active)
CCNc1nc(N)nc(Cl)n1,-1.77%,–
O=C(c1ccccc1)C1CCC1,17.8%,–
O=C(O)c1cccc(Oc2ccccc2)c1,-0.51%,–
CC(C)C(=O)OCCOc1ccccc1,3.4%,–
C[C@H](CS)C(=O)N1CCC[C@H]1C(=O)O,-13.4%,–
Cc1cc(CCC(=O)OCCOCCOCCOC(=O)CCc2cc(C)c(O)c(C(C)(C)C)c2)cc(C(C)(C)C)c1O,–,26.6 µM (active)
COc1ccc(C(=O)NCc2ccc(OCCN(C)C)cc2)cc1OC,12.6%,–
Nc1nc(-c2ccc([N+](=O)[O-])cc2)cs1,7.21% [at 95 µM],–
COC(=O)C1=C(C)NC(C)=C(C(=O)OC(C)(C)CN(C)CCC(c2ccccc2)c2ccccc2)C1c1cccc([N+](=O)[O-])c1 (stereo not given),–,6.68 µM (active)
O=C(O)/C=C/c1ccc(O)c(O)c1,7.62% [at 95 µM],–
CC(CO)(CO)C(=O)O,-0.0378% [at 95 µM],–
C/C(C=O)=C\c1ccccc1,-15%,–
COc1ccc(C2C(=O)c3ccccc3C2=O)cc1,-0.471%,–
OCC(CO)n1cnc(-c2ccc(F)cc2)c1-c1ccnc(Oc2ccccc2)n1,–,68.5 µM (active)

Compound,"activity, negative = cytotoxicity",Potency
CCN(Cc1cccc(S(=O)(=O)O)c1)c1ccc(C(=C2C=CC(=[N+](CC)Cc3cccc(S(=O)(=O)O)c3)C=C2)c2ccccc2S(=O)(=O)[O-])cc1,–,17.3 µM (active)
COc1cc(NCc2ccc3nc(N)nc(N)c3c2C)cc(OC)c1OC,–,0.15 µM (active)
CC(C)COC(=O)c1ccc(O)cc1,-13.3%,–
O=C(O)c1cc(Cl)cc(Cl)c1O,-3.15%,–
CC(C)c1ccc(C#N)cc1,15.6%,–
CCCCCCCCCCCC(=O)OCC(O)CO (stereo not given),-6.5%,–
CC(C)(C(=O)c1cccnc1)c1cccnc1,0.996% [at 31.4 µM],–
CCCCCCCC/C=C\CCCCCCCC(=O)OCCO,–,81 µM (active)
O=C(O)CO,-1.89%,–
COC(C)(C)OC,-2.72%,–
Cc1c[nH]c2ccccc12,0.347%,–
O=C(O)CCS,11.3% [at 95 µM],–
CC(C)CC(O)CC(C)C,-9.67%,–
COc1cc(C(C)=O)ccc1OCCCN1CCC(c2noc3cc(F)ccc23)CC1,–,18.8 µM (active)
BrC(Br)C(Br)Br,-9.3%,–
COc1ccc(/C=C/C(=O)c2ccc(OC)cc2OC)cc1,–,16.8 µM (active)
COc1ccc(N)c([N+](=O)[O-])c1,1.24%,–
O=S(=O)(Cl)c1c(Cl)cccc1Cl,2.06%,–
CC(CCc1ccc(O)cc1)NCCc1ccc(O)c(O)c1 (stereo not given),–,26.6 µM (active)
C=Cc1ccc(OC(C)=O)cc1,-3.9%,–
